# Experimental data published in article PMC7862700, “An all-to-all approach to the identification of sequence-specific readers for epigenetic DNA modifications on cytosine”.
# What was measured:
# Assay in all cases: DAPPL (digital affinity profiling via proximity ligation, sequencing); 10 mM Tris-HCl pH 7.5, 50 mM NaCl, 1 mM DTT, 4% glycerol, room temperature, 30 min; GST-TFs on glutathione beads, 16-mer random dsDNA library, 0.1% formaldehyde crosslink after washing; high values mean tight binding
# FLI1 = target: T1, FLI1 (Homo sapiens, UniProt Q01543 1-452); conditions: protein: recombinant; tags: N-terminal GST; dsDNA, one strand shown
# T1 sequence: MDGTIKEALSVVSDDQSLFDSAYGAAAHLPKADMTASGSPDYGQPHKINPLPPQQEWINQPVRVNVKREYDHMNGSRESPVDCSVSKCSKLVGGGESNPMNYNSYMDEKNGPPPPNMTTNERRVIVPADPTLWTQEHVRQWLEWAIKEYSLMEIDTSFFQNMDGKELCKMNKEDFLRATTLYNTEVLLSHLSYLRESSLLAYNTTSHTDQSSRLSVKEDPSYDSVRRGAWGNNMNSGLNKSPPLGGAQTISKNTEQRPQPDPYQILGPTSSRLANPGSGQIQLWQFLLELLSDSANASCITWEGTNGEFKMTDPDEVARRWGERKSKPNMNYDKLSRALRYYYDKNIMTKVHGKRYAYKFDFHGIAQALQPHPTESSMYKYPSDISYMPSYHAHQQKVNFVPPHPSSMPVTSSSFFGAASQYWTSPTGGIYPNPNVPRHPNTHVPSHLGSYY
# Outline: (§1)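 Human transcription factors were made in yeast as GST fusions, captured on glutathione beads and barcoded with DNA. With a tag-only sample included, the pool was incubated with 200 nmole of a random double-stranded 16-mer DNA library in Tris/NaCl/DTT/glycerol buffer at room temperature for 30 min, then crosslinked with 0.1% formaldehyde after washing, ligated by proximity, amplified and sequenced. For binding signal, each hexamer's read frequency for a factor is divided by its frequency for the tag-only sample.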
# ELK1 = target: T2, ELK1 (Homo sapiens, UniProt P19419 1-428); conditions: protein: recombinant; tags: N-terminal GST; dsDNA, one strand shown
# T2 sequence: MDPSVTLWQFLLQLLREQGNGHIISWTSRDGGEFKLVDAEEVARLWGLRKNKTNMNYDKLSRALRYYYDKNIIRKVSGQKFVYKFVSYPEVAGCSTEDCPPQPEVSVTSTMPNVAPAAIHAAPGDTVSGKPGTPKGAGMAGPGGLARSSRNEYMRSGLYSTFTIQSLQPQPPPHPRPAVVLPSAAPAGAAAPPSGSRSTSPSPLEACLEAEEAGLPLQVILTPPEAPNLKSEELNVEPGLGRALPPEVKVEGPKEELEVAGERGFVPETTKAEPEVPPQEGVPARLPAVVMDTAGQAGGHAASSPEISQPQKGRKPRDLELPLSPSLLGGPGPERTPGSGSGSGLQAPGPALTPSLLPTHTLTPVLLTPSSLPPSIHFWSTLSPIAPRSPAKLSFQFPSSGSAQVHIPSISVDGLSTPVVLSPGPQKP
# Outline: as §1
# GABPA = target: T3, GABPA (Homo sapiens, UniProt Q06546 1-454); conditions: protein: recombinant; tags: N-terminal GST; dsDNA, one strand shown
# T3 sequence: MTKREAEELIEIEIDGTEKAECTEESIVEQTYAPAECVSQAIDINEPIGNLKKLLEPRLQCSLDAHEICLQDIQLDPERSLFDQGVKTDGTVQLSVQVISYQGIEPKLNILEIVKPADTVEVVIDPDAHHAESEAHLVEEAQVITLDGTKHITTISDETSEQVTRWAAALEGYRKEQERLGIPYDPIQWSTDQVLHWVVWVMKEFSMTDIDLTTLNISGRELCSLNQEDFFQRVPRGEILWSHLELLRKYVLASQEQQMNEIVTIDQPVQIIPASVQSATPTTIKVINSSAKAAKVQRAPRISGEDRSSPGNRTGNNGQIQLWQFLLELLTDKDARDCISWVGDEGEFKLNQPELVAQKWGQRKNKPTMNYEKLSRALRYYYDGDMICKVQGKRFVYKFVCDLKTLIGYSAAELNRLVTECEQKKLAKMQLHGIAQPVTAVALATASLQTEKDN
# Outline: as §1
# ERG = target: T4, ERG (Homo sapiens, UniProt P11308 1-479); conditions: protein: recombinant; tags: N-terminal GST; dsDNA, one strand shown
# T4 sequence: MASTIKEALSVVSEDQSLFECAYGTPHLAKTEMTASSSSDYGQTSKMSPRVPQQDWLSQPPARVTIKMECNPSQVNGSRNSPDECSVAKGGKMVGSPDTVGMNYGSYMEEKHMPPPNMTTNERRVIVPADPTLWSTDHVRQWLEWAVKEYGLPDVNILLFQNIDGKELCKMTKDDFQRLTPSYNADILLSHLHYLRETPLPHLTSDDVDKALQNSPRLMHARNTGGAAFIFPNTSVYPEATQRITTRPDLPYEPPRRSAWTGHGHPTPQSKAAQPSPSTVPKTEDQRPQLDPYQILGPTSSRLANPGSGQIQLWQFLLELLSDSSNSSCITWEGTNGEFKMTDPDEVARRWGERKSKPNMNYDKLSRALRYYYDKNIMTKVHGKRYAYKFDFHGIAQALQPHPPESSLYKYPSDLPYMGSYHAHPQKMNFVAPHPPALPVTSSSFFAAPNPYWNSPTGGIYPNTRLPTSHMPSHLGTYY
# Outline: as §1
# ELF1 = ELF1 (Homo sapiens, UniProt P32519 1-619); conditions: protein: recombinant; tags: N-terminal GST; dsDNA, one strand shown
# Chain of ELF1 (P32519 whole entry): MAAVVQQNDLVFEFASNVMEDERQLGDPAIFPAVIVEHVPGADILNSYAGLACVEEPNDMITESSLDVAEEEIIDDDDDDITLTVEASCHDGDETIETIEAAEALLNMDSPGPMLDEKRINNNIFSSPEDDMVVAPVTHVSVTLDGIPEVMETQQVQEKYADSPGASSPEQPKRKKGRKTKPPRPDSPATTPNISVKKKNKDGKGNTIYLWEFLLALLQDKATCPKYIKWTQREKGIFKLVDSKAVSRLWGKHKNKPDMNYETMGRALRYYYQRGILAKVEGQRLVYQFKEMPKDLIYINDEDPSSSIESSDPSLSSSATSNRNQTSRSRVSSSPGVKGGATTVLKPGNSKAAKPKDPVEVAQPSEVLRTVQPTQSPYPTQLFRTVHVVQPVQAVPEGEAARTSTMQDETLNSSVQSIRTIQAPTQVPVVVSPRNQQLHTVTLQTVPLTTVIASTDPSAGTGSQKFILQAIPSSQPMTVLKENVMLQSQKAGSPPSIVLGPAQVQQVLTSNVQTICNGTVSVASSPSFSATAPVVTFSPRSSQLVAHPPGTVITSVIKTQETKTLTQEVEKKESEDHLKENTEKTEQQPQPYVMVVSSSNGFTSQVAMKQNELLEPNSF
# Outline: as §1
# EHF = target: T5, EHF (Homo sapiens, UniProt Q9NZC4 1-300); conditions: protein: recombinant; tags: N-terminal GST; dsDNA, one strand shown
# T5 sequence: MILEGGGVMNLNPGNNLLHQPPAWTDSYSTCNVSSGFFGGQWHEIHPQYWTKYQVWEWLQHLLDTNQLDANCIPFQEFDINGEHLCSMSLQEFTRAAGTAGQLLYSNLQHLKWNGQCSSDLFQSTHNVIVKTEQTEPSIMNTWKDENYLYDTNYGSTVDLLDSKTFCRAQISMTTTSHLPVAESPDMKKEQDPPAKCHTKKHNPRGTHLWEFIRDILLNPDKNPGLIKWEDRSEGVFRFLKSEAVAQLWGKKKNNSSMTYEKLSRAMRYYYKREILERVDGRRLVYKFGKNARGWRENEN
# Outline: as §1
# SPI1 = SPI1 (Homo sapiens, UniProt P17947 1-270); conditions: protein: recombinant; tags: N-terminal GST; dsDNA, one strand shown
# Outline: as §1
# SPIB = SPIB (Homo sapiens, UniProt Q01892 1-262); conditions: protein: recombinant; tags: N-terminal GST; dsDNA, one strand shown
# Chain of SPIB (Q01892 whole entry): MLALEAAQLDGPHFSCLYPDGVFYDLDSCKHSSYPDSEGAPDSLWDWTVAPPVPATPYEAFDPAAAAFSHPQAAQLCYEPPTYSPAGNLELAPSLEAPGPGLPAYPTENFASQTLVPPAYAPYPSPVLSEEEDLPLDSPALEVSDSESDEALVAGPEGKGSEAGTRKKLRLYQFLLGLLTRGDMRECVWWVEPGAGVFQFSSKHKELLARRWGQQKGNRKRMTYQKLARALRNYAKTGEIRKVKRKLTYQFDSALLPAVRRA
# Outline: as §1
# ELK3 = target: T6, ELK3 (Homo sapiens, UniProt P41970 1-407); conditions: protein: recombinant; tags: N-terminal GST; dsDNA, one strand shown
# T6 sequence: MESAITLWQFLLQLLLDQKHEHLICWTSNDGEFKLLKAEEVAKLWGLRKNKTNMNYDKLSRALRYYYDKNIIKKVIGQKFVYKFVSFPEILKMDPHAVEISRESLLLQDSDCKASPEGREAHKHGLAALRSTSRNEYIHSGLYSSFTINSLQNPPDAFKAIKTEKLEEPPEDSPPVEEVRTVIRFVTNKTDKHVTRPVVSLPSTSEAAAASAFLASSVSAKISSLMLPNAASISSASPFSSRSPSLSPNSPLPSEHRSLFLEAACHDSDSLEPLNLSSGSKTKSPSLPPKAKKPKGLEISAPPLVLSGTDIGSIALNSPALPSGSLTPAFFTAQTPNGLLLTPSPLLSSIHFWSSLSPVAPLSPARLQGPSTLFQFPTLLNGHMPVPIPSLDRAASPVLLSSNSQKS
# Outline: as §1
# FEV = target: T7, FEV (Homo sapiens, UniProt Q99581 1-238); conditions: protein: recombinant; tags: N-terminal GST; dsDNA, one strand shown
# T7 sequence: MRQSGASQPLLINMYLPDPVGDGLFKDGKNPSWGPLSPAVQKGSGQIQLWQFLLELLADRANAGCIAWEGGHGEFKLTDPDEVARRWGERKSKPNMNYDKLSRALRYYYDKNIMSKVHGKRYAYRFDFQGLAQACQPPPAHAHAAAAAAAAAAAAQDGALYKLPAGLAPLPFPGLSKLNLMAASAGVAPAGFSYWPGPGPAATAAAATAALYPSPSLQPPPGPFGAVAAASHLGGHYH
# Outline: as §1
# ETV5 = ETV5 (Homo sapiens, UniProt P41161 1-510); conditions: protein: recombinant; tags: N-terminal GST; dsDNA, one strand shown
# Chain of ETV5 (P41161 whole entry): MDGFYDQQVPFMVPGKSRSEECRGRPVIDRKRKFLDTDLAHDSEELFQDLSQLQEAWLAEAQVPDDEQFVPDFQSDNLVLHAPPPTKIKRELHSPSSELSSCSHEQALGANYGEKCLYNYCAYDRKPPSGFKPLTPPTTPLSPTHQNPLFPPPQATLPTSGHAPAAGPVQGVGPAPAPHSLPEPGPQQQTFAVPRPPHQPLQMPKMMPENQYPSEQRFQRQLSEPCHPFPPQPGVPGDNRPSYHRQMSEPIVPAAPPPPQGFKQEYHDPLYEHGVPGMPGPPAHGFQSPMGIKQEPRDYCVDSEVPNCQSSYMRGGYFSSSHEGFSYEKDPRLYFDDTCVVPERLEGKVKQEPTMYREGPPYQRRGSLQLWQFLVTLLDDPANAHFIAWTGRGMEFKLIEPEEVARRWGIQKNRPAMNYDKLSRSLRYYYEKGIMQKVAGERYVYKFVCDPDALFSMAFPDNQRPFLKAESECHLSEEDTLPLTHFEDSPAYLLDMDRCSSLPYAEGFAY
# Outline: as §1
# HSF1 = HSF1 (Homo sapiens, UniProt Q00613 1-529); conditions: protein: recombinant; tags: N-terminal GST; chain copies: 3; dsDNA, one strand shown
# Chain of HSF1 (Q00613 whole entry): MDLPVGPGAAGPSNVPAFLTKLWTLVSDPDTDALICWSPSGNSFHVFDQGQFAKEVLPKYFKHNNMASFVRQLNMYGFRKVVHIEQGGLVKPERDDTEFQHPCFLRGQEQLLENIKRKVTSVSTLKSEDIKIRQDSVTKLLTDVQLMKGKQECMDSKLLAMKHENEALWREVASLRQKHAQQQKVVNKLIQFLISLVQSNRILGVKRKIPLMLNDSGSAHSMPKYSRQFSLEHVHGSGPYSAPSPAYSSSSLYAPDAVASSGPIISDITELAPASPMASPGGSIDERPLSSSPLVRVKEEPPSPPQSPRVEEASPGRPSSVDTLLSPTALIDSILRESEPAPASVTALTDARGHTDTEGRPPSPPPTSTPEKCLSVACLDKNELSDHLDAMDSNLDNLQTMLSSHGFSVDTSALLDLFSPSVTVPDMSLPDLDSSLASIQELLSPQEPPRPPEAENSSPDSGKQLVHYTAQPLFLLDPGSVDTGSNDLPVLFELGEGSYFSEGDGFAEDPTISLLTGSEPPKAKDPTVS
# Outline: as §1
# SPIC = target: T8, SPIC (Homo sapiens, UniProt Q8N5J4 1-248); conditions: protein: recombinant; tags: N-terminal GST; dsDNA, one strand shown
# T8 sequence: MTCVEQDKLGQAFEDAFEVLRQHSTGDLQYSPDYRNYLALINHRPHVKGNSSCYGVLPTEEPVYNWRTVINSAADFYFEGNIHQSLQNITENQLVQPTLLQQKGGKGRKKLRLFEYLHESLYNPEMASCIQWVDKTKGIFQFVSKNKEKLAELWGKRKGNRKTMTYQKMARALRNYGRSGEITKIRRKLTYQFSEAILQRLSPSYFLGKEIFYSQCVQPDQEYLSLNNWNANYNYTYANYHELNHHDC
# Outline: as §1
# ELF4 = ELF4 (Homo sapiens, UniProt Q99607 1-663); conditions: protein: recombinant; tags: N-terminal GST; dsDNA, one strand shown
# Chain of ELF4 (Q99607 whole entry): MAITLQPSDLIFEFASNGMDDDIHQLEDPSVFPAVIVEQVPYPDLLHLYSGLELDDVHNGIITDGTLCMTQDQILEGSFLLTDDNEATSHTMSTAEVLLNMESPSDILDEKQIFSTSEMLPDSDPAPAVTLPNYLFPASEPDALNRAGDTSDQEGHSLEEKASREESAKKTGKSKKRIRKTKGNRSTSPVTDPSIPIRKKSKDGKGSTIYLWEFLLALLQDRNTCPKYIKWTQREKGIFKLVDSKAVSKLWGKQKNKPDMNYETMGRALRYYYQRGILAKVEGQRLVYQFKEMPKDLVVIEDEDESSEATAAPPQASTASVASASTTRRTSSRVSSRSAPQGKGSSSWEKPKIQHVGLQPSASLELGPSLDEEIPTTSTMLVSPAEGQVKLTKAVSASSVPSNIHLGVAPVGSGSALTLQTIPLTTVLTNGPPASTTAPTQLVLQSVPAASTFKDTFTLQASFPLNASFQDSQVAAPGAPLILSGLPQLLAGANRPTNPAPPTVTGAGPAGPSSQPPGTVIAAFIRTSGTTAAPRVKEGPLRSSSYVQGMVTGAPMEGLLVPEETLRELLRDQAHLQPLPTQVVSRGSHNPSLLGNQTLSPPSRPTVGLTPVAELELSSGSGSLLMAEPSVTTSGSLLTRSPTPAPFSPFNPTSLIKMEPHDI
# Outline: as §1
# ELK4 = target: T9, ELK4 (Homo sapiens, UniProt P28324-2 1-405); conditions: protein: recombinant; tags: N-terminal GST; dsDNA, one strand shown
# T9 sequence: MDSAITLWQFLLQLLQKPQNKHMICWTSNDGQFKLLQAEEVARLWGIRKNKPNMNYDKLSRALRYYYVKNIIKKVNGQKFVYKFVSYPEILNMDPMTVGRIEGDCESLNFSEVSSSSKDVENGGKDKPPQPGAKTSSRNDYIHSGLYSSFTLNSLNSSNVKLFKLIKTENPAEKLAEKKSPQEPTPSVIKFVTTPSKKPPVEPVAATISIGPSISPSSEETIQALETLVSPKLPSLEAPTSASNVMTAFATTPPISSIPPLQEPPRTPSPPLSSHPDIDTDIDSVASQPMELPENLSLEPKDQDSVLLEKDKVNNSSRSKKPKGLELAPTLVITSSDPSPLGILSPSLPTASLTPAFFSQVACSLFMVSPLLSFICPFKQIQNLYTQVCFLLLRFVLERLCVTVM
# Outline: as §1
# ETV2 = target: T10, ETV2 (Homo sapiens, UniProt O00321 1-342); conditions: protein: recombinant; tags: N-terminal GST; dsDNA, one strand shown
# T10 sequence: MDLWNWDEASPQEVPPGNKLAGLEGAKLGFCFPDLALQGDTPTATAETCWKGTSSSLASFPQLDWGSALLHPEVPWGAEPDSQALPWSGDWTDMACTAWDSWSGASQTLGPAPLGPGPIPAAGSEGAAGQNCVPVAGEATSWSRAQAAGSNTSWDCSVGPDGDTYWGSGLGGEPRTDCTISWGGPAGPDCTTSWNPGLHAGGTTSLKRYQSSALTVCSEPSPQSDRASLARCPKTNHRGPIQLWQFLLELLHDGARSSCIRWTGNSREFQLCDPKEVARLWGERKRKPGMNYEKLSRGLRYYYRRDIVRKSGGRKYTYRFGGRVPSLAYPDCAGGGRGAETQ
# Outline: as §1
# ELF3 = target: T11, ELF3 (Homo sapiens, UniProt P78545 1-371); conditions: protein: recombinant; tags: N-terminal GST; dsDNA, one strand shown
# T11 sequence: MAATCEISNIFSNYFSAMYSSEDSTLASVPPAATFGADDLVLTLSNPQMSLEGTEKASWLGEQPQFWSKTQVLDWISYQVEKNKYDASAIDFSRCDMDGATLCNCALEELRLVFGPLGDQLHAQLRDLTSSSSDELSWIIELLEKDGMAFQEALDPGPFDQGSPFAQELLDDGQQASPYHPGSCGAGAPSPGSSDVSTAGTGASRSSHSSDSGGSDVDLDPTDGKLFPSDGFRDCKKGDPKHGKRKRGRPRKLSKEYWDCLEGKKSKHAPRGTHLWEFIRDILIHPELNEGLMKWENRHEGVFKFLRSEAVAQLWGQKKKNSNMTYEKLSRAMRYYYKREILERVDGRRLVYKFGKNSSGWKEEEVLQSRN
# Outline: as §1
# CRX = CRX (Homo sapiens, UniProt O43186 1-299); conditions: protein: recombinant; tags: N-terminal GST; dsDNA, one strand shown
# Chain of CRX (O43186 whole entry): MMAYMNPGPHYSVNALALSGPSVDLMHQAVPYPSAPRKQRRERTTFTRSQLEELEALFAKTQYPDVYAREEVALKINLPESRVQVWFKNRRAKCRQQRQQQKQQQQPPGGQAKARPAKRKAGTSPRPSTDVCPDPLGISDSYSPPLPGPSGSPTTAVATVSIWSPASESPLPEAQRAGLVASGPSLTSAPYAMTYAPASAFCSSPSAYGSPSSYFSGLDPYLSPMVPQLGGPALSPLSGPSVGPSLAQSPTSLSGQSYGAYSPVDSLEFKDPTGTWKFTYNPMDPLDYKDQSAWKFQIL
# Outline: as §1
# ETV1 = ETV1 (Homo sapiens, UniProt P50549 1-477); conditions: protein: recombinant; tags: N-terminal GST; dsDNA, one strand shown
# Chain of ETV1 (P50549 whole entry): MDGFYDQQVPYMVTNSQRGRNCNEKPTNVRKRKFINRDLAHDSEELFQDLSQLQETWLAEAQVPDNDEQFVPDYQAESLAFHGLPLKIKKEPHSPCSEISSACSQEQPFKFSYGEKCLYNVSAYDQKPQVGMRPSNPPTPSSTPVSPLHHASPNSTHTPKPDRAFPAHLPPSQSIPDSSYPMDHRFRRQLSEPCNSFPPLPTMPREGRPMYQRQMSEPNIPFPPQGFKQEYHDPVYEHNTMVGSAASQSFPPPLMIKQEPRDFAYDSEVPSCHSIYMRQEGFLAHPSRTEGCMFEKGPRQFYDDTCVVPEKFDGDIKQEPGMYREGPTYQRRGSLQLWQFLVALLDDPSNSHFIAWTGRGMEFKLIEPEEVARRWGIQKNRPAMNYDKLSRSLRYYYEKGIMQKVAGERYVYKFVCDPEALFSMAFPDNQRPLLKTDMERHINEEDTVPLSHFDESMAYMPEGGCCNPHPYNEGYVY
# Outline: as §1
sequence,measurement,setting,value
ATCTTT,binding signal,FLI1,"1.26 fold enrichment (6-mer frequency, TF over GST control)"
same,binding signal,ELK1,"1.24 fold enrichment (6-mer frequency, TF over GST control)"
same,binding signal,GABPA,"1.22 fold enrichment (6-mer frequency, TF over GST control)"
same,binding signal,ERG,"1.21 fold enrichment (6-mer frequency, TF over GST control)"
same,binding signal,ELF1,"1.19 fold enrichment (6-mer frequency, TF over GST control)"
same,binding signal,EHF,"1.27 fold enrichment (6-mer frequency, TF over GST control)"
same,binding signal,SPI1,"1.21 fold enrichment (6-mer frequency, TF over GST control)"
same,binding signal,SPIB,"1.23 fold enrichment (6-mer frequency, TF over GST control)"
same,binding signal,ELK3,"1.22 fold enrichment (6-mer frequency, TF over GST control)"
same,binding signal,FEV,"1.19 fold enrichment (6-mer frequency, TF over GST control)"
same,binding signal,ETV5,"1.16 fold enrichment (6-mer frequency, TF over GST control)"
same,binding signal,HSF1,"1.58 fold enrichment (6-mer frequency, TF over GST control)"
same,binding signal,SPIC,"1.35 fold enrichment (6-mer frequency, TF over GST control)"
same,binding signal,ELF4,"1.22 fold enrichment (6-mer frequency, TF over GST control)"
same,binding signal,ELK4,"1.29 fold enrichment (6-mer frequency, TF over GST control)"
same,binding signal,ETV2,"1.15 fold enrichment (6-mer frequency, TF over GST control)"
same,binding signal,ELF3,"1.17 fold enrichment (6-mer frequency, TF over GST control)"
same,binding signal,CRX,"1.76 fold enrichment (6-mer frequency, TF over GST control)"
same,binding signal,ETV1,"1.24 fold enrichment (6-mer frequency, TF over GST control)"
